The whole screen tested about 310,000 compounds, of which about 14,000 (4.5%) showed an effect of 50% or more. The effect is printed as a negative number. The sample as a whole holds a higher share of strong results than the screen did.
Target: human ether-à-go-go-related gene (hERG) potassium channel (human, UniProt Q12809)
Assay: primary screen, population patch clamp on CHO cells stably expressing hERG; higher = less effect of the substance
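Also: peak tail current of the secondary pulse compared with the same well before compound.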

Sequence of human ether-à-go-go-related gene (hERG) potassium channel (Q12809 whole entry, looked up): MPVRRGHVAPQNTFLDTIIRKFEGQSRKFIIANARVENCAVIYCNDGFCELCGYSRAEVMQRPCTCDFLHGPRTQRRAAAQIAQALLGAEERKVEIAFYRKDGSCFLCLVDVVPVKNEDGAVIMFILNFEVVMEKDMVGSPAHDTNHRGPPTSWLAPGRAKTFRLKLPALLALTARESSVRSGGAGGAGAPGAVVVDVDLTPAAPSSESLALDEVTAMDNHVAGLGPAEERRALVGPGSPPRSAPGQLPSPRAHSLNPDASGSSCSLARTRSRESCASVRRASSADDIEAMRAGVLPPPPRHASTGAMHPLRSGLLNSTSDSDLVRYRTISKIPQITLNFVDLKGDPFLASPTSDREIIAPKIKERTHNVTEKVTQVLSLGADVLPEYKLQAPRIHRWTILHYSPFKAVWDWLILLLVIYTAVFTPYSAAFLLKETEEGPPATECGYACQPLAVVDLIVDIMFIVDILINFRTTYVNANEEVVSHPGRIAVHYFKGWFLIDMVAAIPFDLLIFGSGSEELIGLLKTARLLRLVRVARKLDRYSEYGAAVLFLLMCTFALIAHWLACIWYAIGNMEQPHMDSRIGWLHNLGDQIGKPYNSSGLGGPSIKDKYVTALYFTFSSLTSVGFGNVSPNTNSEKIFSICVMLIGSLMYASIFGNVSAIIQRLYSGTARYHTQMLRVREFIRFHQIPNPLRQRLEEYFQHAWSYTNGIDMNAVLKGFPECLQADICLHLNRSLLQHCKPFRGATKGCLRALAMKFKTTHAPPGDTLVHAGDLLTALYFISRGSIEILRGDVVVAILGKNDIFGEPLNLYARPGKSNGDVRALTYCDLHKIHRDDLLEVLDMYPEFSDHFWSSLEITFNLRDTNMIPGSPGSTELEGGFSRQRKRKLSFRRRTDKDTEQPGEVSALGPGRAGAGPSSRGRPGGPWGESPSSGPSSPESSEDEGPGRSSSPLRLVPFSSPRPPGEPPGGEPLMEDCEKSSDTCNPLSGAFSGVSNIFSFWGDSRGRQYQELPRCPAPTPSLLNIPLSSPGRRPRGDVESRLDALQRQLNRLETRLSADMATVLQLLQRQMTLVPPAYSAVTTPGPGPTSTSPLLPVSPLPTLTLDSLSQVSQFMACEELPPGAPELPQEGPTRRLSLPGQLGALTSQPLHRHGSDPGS

Compound	hERG current change (%, negative = inhibition) at 10uM [%]
COc1cc(Cn2c(=O)c3c(OC)c(C)cnc3n(C)c2=O)cc(OC)c1	14.1
C/C(=N/NC(=O)CNC(=O)Cc1ccccc1)c1ccc(Cl)cc1	5.97
CC1=NN(C(=O)c2ccc(Cn3ccc([N+](=O)[O-])n3)cc2)C(O)(C(F)(F)F)C1 (centres unmarked)	-8.73
CC(C)(C)CN1CCN(CCCc2ccccc2)C(CCO)C1 (centres unmarked)	-53.7
CC1CCCN(C(=O)C2CCN(CCCc3ccccc3)CC2)C1.O=C(O)C(=O)O (centres unmarked)	-47.5
O=C(Nc1cccc(-c2cscn2)c1)C1CCN(Cc2ccsc2)CC1	-65
O=C(Nc1ccc(S(=O)(=O)N2CCN(c3ccccc3)CC2)cc1)c1cccs1	8.53
CCN1CCN(C(CNS(=O)(=O)c2ccccc2)c2ccccc2)CC1 (centres unmarked)	-34.8
O=C(/C=C/c1cccc(F)c1)Nc1cc(S(=O)(=O)N2CCOCC2)ccc1N1CCCC1	-57.7
CN(C)C(CNS(=O)(=O)c1ccc(Br)cc1)c1cccnc1 (centres unmarked)	-11.3
CCCn1cc(C(=O)OCC)c(=O)c2cc(F)c(F)cc21	2.11
Cc1ccc(-n2ncc3ccccc3c2=O)cc1Cl	-3.72
CS(=O)(=O)N1CCN(c2ccccc2NC(=O)c2ccc3ccccc3c2)CC1	-8.76
COC(=O)c1[nH]c2cc(OC)ccc2c1NC(=O)CCN1CCN(c2ccccc2)CC1	-67
CCCCCCCCCCC[N+](C)(C)CC/C=C1/c2ccccc2Sc2ccc(Cl)cc21.[Br-]	-32.8
O=C(c1ccc(Cl)cc1)C1CCCN(C(=O)/C=C/c2ccccn2)C1 (centres unmarked)	-51.9
Cc1nnc(SCC(=O)Nc2nccs2)n(N)c1=O	19.4
CCCCOC(=O)C(C#N)c1nc2ccccc2nc1N1CCOCC1 (centres unmarked)	-12.8
O=C(CSc1nn(-c2ccc(Cl)cc2)c(=S)s1)N1CCN(C(=O)c2ccco2)CC1	-70.5
Cc1ccc(Nc2ncccc2C(N)=O)cc1	19.5
O=C(O)c1ccc(C(=O)O)c(C(=O)c2ccc(NC(=O)c3ccccc3)cc2)c1	8.99

Compound	hERG current change (%, negative = inhibition) at 10uM [%]
CN(CC(=O)Nc1ccccc1Cl)C(=O)CSc1ncc(C(F)(F)F)cc1Cl	9.55
CCC1(C)Cc2c(sc3nc(SC)nc(NCCN(C)C)c23)CO1 (centres unmarked)	-42.9
CSc1nnc(C)c(=O)n1COC(=O)c1ccc(S(=O)(=O)N2CCCC2)cc1	-22.8
CCC(=O)c1ccc(N2CCN(C(=O)c3cc([N+](=O)[O-])ccc3N3CCN(C)CC3)CC2)c(F)c1	-46.4
Cc1c(C)c2ccc(OCC(=O)Nc3cccnc3)c(C)c2oc1=O	3.99
CCOc1ccc(C(=O)OCc2nnc(-c3cccs3)o2)cc1OC	-54.9
Cn1nc(-c2ccccc2)cc1NC(=O)c1cccs1	5.18
CCSc1oc(-c2ccco2)nc1S(=O)(=O)c1ccccc1	-12.8
O=C(CN1CCCCC1)NN(Cc1ccccc1)c1ccccc1.O=C(O)C(=O)O	-73.3
COc1ccc(C2=Nn3c(nnc3-c3ccccn3)SC2)cc1OC	-34.3
CCCCn1c(=O)n(CC(=O)Nc2ccc(C)c(Cl)c2)c(=O)c2c1ncn2Cc1ccco1	-6.22
C/C(=N\NC1=NCCN1)c1ccc(N)c([N+](=O)[O-])c1	-15.2
Cc1cc(NC(=O)CCCn2cnc([N+](=O)[O-])n2)no1	1.48
CN1CCN(C(=O)C23CCC(C)(c4nc5ccccc5nc42)C3(C)C)CC1 (centres unmarked)	-53.3
COc1ccc(OCc2nc3c4c(ncn3n2)-c2ccccc2CC42CCCC2)cc1	6.66
O=C(Nc1ccccc1Cl)N1CCN(C/C=C/c2ccccc2)CC1	-25.9
O=C(O)C(=O)O.OCCN(Cc1ccccc1)Cc1ccccc1O	5.17
O=C(COc1ccc(C(=O)NCCc2ccccc2)cc1)Nc1ccccc1	7.64
COc1ccc(N2CCN(CC(O)COc3ccccc3[N+](=O)[O-])CC2)cc1.Cl (centres unmarked)	-44.1
CCOc1ccc(C(=O)OC2CC3CCC(C2)N3C)cc1.Cl (centres unmarked)	-30

From publication PMC4336329 (PLoS ONE, 2015)
